This is a sample that favours compounds with a hit; in the whole collection about 0.48% have one here.
OPRK1 antag MB: blocks the human kappa opioid receptor, Maybridge compounds | P41145 | OPRK1 cells, antagonist mode, fluorescence readout | inhibition, % at 9 µM | 16,000 tested, 0.4% active | AID 652031; in the data active = inhibition above about 50%
TLR4 MyD88 blk: TLR4-MyD88 interaction inhibition; O00206; Cell-based TLR4-MyD88 binding inhibition assay; inhibition, % at 10 µM; 16,000 tested, 0.06% active; in the data active = inhibition above about 45%
Hits are given with their value; – = inactive.

SMILES | OPRK1 antag MB | TLR4 MyD88 blk
CCN(CC)c1ccc(/C=C/c2ccc([N+](=O)[O-])cc2C#N)cc1 | 68.8 | –
CC(C)(C)NS(=O)(=O)c1sc(Br)cc1Br | – | –
O=[N+]([O-])c1c(Sc2ccc(Cl)cc2)ccc2nsnc12 | 69.1 | –
Brc1ccc(-c2csc(Nc3ccncc3)n2)cc1 | 68.2 | –
Nc1cnc(Oc2c(Cl)cccc2Cl)c(C(F)(F)F)c1 | – | –
CCN(CC)c1ccc(C#N)cc1 | – | –
CCOC(=O)NC(=O)CC#N | – | –
O=C(c1cnn(-c2ccc(Cl)cc2)c1C(F)(F)F)N1CCN(c2ncnc3ccsc23)CC1 | 80.5 | –
O=c1c(=NO)c(=O)c2ccccc12 | – | –
CSc1sc(C(=O)NC(=O)Nc2ccc(Cl)cc2)c2c1-c1nocc1CC2 | 68.1 | –
NNC(=O)c1cnn(-c2ccc(Cl)cc2)c1C(F)(F)F | – | –
O=C1CSCC(=O)N1c1ccccn1 | – | –
CSc1sc(C(=O)NNC(=O)Nc2ccc(Cl)cc2)c2c1C1(CCC2)SCCS1 | – | –
CCCCN1C(=O)N(c2nnc(C(C)(C)C)s2)C(=O)C1c1ccc(F)cc1 (configuration not stated) | – | –
COc1ccc(-c2nc3cc4c(cc3o2)Oc2ccccc2N4)cc1 | 79.2 | –
O=S(=O)(c1ccc(-n2cccn2)cc1)N(Cc1ccccn1)Cc1ccccn1 | – | –
COc1ccc(SCCc2nnc(-c3ccccc3)o2)cc1 | – | –
CSC1=N/C(=C\N(C)C)C(=O)N1CCOc1ccc(Cl)cc1 | – | –
CC(C)(C)c1ccc(C(=O)c2cccs2)s1 | – | –
CC(CCC(C)OC(=O)c1ccccc1C(=O)O)OC(=O)c1ccccc1C(=O)O (configuration not stated) | 59.7 | –
Clc1ccc(-c2csc(Nc3ccccc3)n2)cc1 | – | –
Clc1ccccc1OCc1nnc(-c2ccccc2Cl)o1 | – | –
COc1ccc(OS(=O)(=O)c2sc(Br)cc2Br)cc1 | 52.5 | –
CN(C)c1ccc2nsnc2c1[N+](=O)[O-] | – | –
N#C[C@@H]1O[C@H](COC(=O)c2ccccc2)[C@@H](OC(=O)c2ccccc2)[C@H]1OC(=O)c1ccccc1 | – | –
SMILES | OPRK1 antag MB | TLR4 MyD88 blk
CCOC(=O)c1cc(C(=O)OC)c(C)nc1N1CCC(NC2CCCCC2O)CC1 (configuration not stated) | 91.7 | –
Cn1nc(-c2ccc(S(=O)(=O)NC3CCCCNC3=O)s2)cc1C(F)(F)F (configuration not stated) | – | –
S=c1nccc(-c2csc(COc3ccccc3Cl)n2)[nH]1 | – | –
C#CC(/C=C/C)OC(=O)c1ccccc1C(=O)O (configuration not stated) | – | –
N/C(Cn1ccc(C(F)(F)F)n1)=N\OS(=O)(=O)c1cccc(Cl)c1Cl | – | –
O=C(/C=C/c1cccs1)NC(=S)Nc1ccc(S(=O)(=O)Nc2cc(F)ccc2F)cc1 | – | –
CCOC(=O)c1cc(C#N)c(N2CCC(C(=O)OCC)CC2)nc1C(F)(F)F | – | –
COC(=O)c1sccc1N/C=C(\C#N)S(=O)(=O)c1cccs1 | – | –
CC(=O)N[C@@H](C(N)=S)[C@@H](OC(C)=O)[C@H](OC(C)=O)[C@@H](COC(C)=O)OC(C)=O | – | –
Cc1cc(C(=O)Nc2ccc(Oc3c(Cl)cccc3Cl)nc2)c(C)o1 | – | –
Cn1nc(C(C)(C)C)cc1C(=O)Nc1ccc(Cl)cc1 | – | –
